High-throughput results from PubChem.
Hits are enriched below; roughly 4.7% of the tested compounds scored in any of these assays.
TRHR PAM = qHTS for Small Molecule Agonists and Allosteric Enhancers of Human TRH Receptor: Primary Screen for Enhancers; Thyrotropin-releasing hormone receptor (Homo sapiens), P34981; TRHR cells, fluo-8 calcium fluorescence, EC20 TRH enhancement; enhancement, % at 2 µM; 0.66% of 360,000 active; in the data active means enhancement above about 30%; further: 0% is about no effect
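Enhancer read-out: after compound pinning and an initial kinetic agonist-mode read, an EC20 of TRH (10 nM final) was injected and fluo-8 calcium signal (Ex 480/Em 530) followed at 1 s/cycle for 100 cycles in TRHR-expressing cells.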
D1 ag = Allosteric Agonists of the Human D1 Dopamine Receptor: qHTS. D(1A) dopamine receptor (Homo sapiens), P21728. HEK293 T-REx D1 cells, calcium flux, agonist mode. activation, % at 2 µM. 1% of 360,000 active; further: 0% is about no effect
Target sequence (P21728 whole entry, looked up): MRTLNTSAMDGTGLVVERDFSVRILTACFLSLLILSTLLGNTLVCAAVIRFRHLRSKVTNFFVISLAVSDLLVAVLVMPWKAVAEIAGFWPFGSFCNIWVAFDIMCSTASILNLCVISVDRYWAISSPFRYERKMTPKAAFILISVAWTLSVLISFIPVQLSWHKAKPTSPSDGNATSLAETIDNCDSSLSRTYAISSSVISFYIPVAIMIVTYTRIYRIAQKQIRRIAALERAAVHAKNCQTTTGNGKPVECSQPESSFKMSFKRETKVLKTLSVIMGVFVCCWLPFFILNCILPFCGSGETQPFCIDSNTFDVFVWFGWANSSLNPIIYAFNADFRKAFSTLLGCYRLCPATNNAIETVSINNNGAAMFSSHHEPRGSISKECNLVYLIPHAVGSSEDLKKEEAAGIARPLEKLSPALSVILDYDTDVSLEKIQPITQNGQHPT
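Tetracycline-induced HEK293 TREx D1 cells, force-coupled to calcium signalling, were dye-loaded with a no-wash calcium kit. Compound was pin-added after a 10 s baseline. Fluorescence was read kinetically at 1 cycle/s for 180 s, with calcium rises flagged as agonism.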
D1 antag = Antagonist of Human D 1 Dopamine Receptor: qHTS. activity change, negative = inhibition, % at 10 µM. HEK293 TREx D1 cells, calcium flux, dopamine EC80; stronger effect = lower value. 3.2% of 360,000 active. D(1A) dopamine receptor (Homo sapiens), P21728; in the data active means activity change below about -30%; further: on the % scale 0 is the no-effect control and ±100 the full control effect
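Using tetracycline-induced force-coupled D1 Hek293 cells and a calcium dye, signals were followed for 180 s after compound, then for 180 s after EC80 dopamine, to detect inhibitors.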
D1 potentiator = Potentiators of Human D1 Dopamine Receptor: qHTS; D(1A) dopamine receptor (Homo sapiens), P21728; HEK293 TREx D1 cells, calcium flux, dopamine EC20 potentiation; potentiation, % at 10 µM; 0.036% of 360,000 active; AID 504651, 2011; in the data active means potentiation above about 30%; further: 0% is about no effect
TRHR agonist = qHTS for Small Molecule Agonists and Allosteric Enhancers of Human TRH Receptor: Primary Screen for Agonists; TRHR cells, calcium flux fluo-8, FDSS agonist mode; activation, % at 2 µM; 0.18% of 360,000 active; AID 493084, 2011; further: 0% is about no effect
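TRHR-expressing cells loaded with fluo-8 calcium dye; 23 nL library compound pin-transferred, kinetic FDSS fluorescence (Ex 480/Em 530) recorded about 180 s for agonist-induced calcium release, before a 10 nM TRH EC20 addition for potentiator mode.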
The depositor's hits bear a star; ! = not active in a repeat. Unless noted, no stated cut-off is given here; in the data, active means activation above about 30%; inactive means the rest.

SMILES	TRHR PAM	D1 ag	D1 antag	D1 potentiator	TRHR agonist
CC(C)C(=O)Nc1ccc(-c2csc(-c3ccccc3)n2)cc1	7	1	-38*	-3	0
Cc1c2cnn(-c3ccccc3)c(=O)c2c(C)n1CC(=O)Nc1ccccc1Br	-4	0	26	-1	1
Cc1ccc(C)c(NC(=O)C(=O)NCCc2c[nH]c3ccccc23)c1	8	2	8	-12	0
CCc1ccc(NC(=O)CN(C)S(=O)(=O)c2ccc3c(c2)c(=O)n(C)c(=O)n3C)cc1	-1	0	21	-3	0
O=C(NCC(c1ccco1)N1CCCCC1)c1ccc(OCc2ccccc2)cc1 (stereo not given)	3	4	-27	-5	-1
CCC1CCCCN1C(=O)Cn1c(=O)cc(C(F)(F)F)c2c(C)nn(C)c21 (stereo not given)	-8	1	-2	-6	-1
O=C(NCCCN1CCN(c2ccccc2F)CC1)c1cc2c(s1)-c1ccccc1OC2	-6	5	-46*	-7	0
COc1ccc(CN(C(=O)c2snc(C(N)=O)c2N)C(C(=O)NC2CCCC2)c2cc(OC)ccc2OC)cc1 (stereo not given)	34*	9	2	3	-1
O=C(COC(=O)c1ccccc1C(=O)c1ccc(Cl)c([N+](=O)[O-])c1)NC1CC1	-8	-1	-41*	-9	-1
CCOC(=O)c1c(C)c(-c2ccccc2)n(CC(=O)Nc2cccc(C)c2C)c1C	-10	0	-5	-5	0
CCc1ccc(/C=N/n2c(COc3ccccc3)n[nH]c2=S)cc1	-21	61*	-5	-4	-1
COC(=O)c1ccc(NC(=O)Nc2ccc(F)cc2)cc1	19	24	-36*	-10	2
O=C(NNS(=O)(=O)c1ccccc1)Nc1ccc(F)cc1	-9	1	-36*	-7	0
C[C@@H]1CN(CCCn2c3ccccc3c3ccccc32)C[C@H](C)N1	1	40*	-15	-1	1
CCN1CCC(N(Cc2ccc3c(c2)OCO3)C(=O)Nc2cc(Cl)ccc2C(=O)OC)CC1	0	49*	-9	-3	2
Cc1ccc(N(C)S(=O)(=O)c2cccc(C(=O)Nc3ccc(C)cn3)c2)cc1	2	3	-88*	4	0
CC1=C(C(=O)N2CCCCC2)C(c2cccc(Cl)c2)n2c(nc3ccccc32)N1 (stereo not given)	14	-3	-3	2	3
COc1ccc(CNC(=O)c2cc3c(=O)n(Cc4ccco4)ccc3nc2C)cc1	7	1	-35*	-7	0
COc1ccccc1NS(=O)(=O)c1cccc(C(=O)OCc2nc3ccccc3s2)c1	-2	8	-18	-1	1
Cc1nnc(NC(=O)C2CC(=O)N(c3ccc4c(c3)OCCO4)C2)s1 (stereo not given)	35*	2	1	-7	0
Cc1cc(C)cc(NC(=O)CCCn2c3ccccc3c(=O)c3ccccc32)c1	6	28	10	2	-1
COc1ccc(C(=O)c2cnc3cc4c(cc3c2C)OCO4)cc1	-15	0	-30*	1	-1
CCOC(=O)c1ccccc1NC(=O)c1sc2nc3n(c(=O)c2c1C)CCCC3	-5	3	-3	3	0
O=C(Cn1c(=O)n(CCc2ccccc2)c(=O)c2c3c(sc21)CCCC3)Nc1ccc(F)c(F)c1	3	1	11	0	0
C=CCn1c(COc2ccccc2F)nnc1SCCN1C(=O)c2ccccc2C1=O	38*	5	-11	-1	0
SMILES	TRHR PAM	D1 ag	D1 antag	D1 potentiator	TRHR agonist
COc1ccc2[nH]c(=O)c(CN(Cc3cccs3)C(=S)Nc3cccc(C)c3)cc2c1	-9	4	-32*	-6	-1
COc1cc([N+](=O)[O-])c2ncccc2c1	0	-1	-11	4	-1
Cc1ccc2nc(C3CCCN(C(=S)Nc4cccc(C)c4C)C3)[nH]c2c1 (stereo not given)	-2	1	11	0	1
COc1ccc(OCC(=O)N(Cc2sccc2C)C2CCS(=O)(=O)C2)cc1 (stereo not given)	-1	0	-73*!	-4	0
CSC(=Nc1cccc(C)c1)NC#N	7	6	-15	-2	0
Cn1ccc(C(=O)Oc2ccc(C(=O)Nc3ccc(F)cc3F)cc2)n1	-4	12	-44*	-3	1
COc1ccc(NS(=O)(=O)c2c(C(=O)N3CCCCCC3)c(C)n(C)c2C)cc1OC	0	2	11	-4	0
O=C(NCc1ccc(Cl)cc1)c1cccc(S(=O)(=O)N2CCCC2)c1	4	0	-40*	-1	-1
C=CCc1ccccc1OCC(O)CN1CCN(c2ccccc2F)CC1 (stereo not given)	-4	7	-61*	-20	1
CC1(OC(=O)C2CCCC2)C(=O)C=C2C=C(c3ccsc3)N(CC3CC3)C=C2C1=O (stereo not given)	8	8	-33*	-3	0
CCOc1ccccc1NC(=S)N1CCCCCC1	0	9	-37*	4	-1
COc1cccc(NS(=O)(=O)c2ccc3c(c2)NC(=O)C(C)S3)c1 (stereo not given)	-5	13	0	7	0
COc1cccc(Cn2c(=O)n(Cc3ccco3)c(=O)c3oc4ccccc4c32)c1	5	0	20	-2	0
Cc1ccc(NC(=O)C2CCN(S(=O)(=O)c3ccc4c(c3)NC(=O)C(C)S4)CC2)c(C)c1 (stereo not given)	-5	8	-40*	1	1
CCOc1ccc2nc(N3CCC(C(=O)Nc4c(C)cccc4C)CC3)sc2c1	6	-1	-56*	-2	0
CS(=O)(=O)c1sc(C#N)c2c1C(=O)CC(c1ccccc1)C2 (stereo not given)	-18	2	-72*	-12	4
Cn1c(Cc2ccc3c(c2)OCO3)nnc1SCC(=O)NC1CCCC1	-5	1	-33*	-11	-1
CCOc1ccc(N2CC(C(=O)N3CCCCCC3)CC2=O)cc1 (stereo not given)	5	0	2	4	0
COc1nc(C)ccc1-c1noc(-c2cccs2)n1	-8	2	-35*	3	-1
O=C(COC(=O)c1ccc(Cl)cc1[N+](=O)[O-])NC(=O)c1ccccc1	-3	4	-11	1	1
CCCc1cc(C(=O)NCc2ccccc2)no1	-2	-1	-6	-5	0
Cc1ccccc1CN1c2ccccc2-c2nc(SCC(N)=O)ncc2S1(=O)=O	-2	5	9	-5	0
